mHTT CaM bind – mutant huntingtin-calmodulin interaction inhibitors – biochemical, AlphaScreen, primary screen; inhibition, % at 15 µM; P42858; 190,000 tested, 3.6% active; AID 1671202, 2021; AlphaScreen His-mHTT/GST-CaM binding, luminescence;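 note: 0% = both proteins with DMSO and 100% = one protein alone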
Pf apPOL inh – Pf-apPOL inhibitors, biochemical, fluorescence. AID 1794808, 2022. inhibition, % at 10 µM. Recombinant Pf-apPOL, molecular beacon fluorescence, 1.5 h. 210,000 tested, 0.25% active
* hit, by the source's call; i = inactive; / = not tested or not shown; ! = a repeat was not active. Compounds with a hit are over-represented: about 3.5% of the library has one in this group of screens. Cut-off read from the data, not from the text of the source: active = inhibition above about 50%; inactive = the rest.

SMILES	mHTT CaM bind	Pf apPOL inh
O=C(c1ccc(F)cc1)N1CCCC(c2ccnc(Nc3ccccc3)n2)C1 (centres undefined)	27.8	-1.3
Cc1[nH]nc(-c2ccc(O)cc2O)c1Oc1ccccc1F	41.7	-9.4
COC(=O)[C@H]1CC=C[C@H]2CCN(Cc3ccc(Cl)c(Cl)c3)C(=O)[C@@H]12	68.5*	-5.5
COc1ccc(-c2nc(N3CCCC3)ncc2C(=O)O)cc1	-3.9	-2.8
CCN1C(=O)/C(=C2\C=Cc3ccccc3N2CC)SC1=Nc1ccc(OC)cc1	55.0*	0.6
Cc1nnc(NC(=O)c2csc(-c3cnccn3)n2)s1	-12.5	46.7
CC1CCN(S(=O)(=O)c2ccc(C(=O)Nc3nc4c(s3)Cc3ccccc3-4)cc2)CC1	10.0	-9.6
Cc1sc2ncnc(Nc3ccc(N4CCCCC4)cc3)c2c1C	23.5	3.5
COc1cc(CNc2cc(OC)c(OC)c(OC)c2)c([N+](=O)[O-])cc1OC	40.9	2.0
CC(=O)Nc1nonc1N1C(=N)S/C(=C\c2ccc(-c3ccc(F)c(Cl)c3)o2)C1=O	26.0	0.8
C=CCN1C(=O)/C(=C2\SC(N3CC(C)OC(C)C3)=NC2=O)c2cc(Br)ccc21 (centres undefined)	54.1*	/
CC1(C)Cc2c(sc3nc(NN)nc(NN)c23)CO1	100.3*	-1.5
O=C1CCCC2=C1C(c1ccc3c(c1)OCO3)C1C(=O)c3ccccc3C1=N2 (centres undefined)	55.0*	-4.9
Cc1ccc(C)c(-c2noc(-c3c(O)c4ccccc4[nH]c3=O)n2)c1	-6.8	-11.9
Cc1ccc2nc(NC(=O)c3cc([N+](=O)[O-])ccc3Cl)sc2c1	-2.0	-3.4
CCOC(=O)C(=O)N1CCN(c2ncnc3c2nnn3C)CC1	-13.5	-3.3
O=[N+]([O-])c1cc2cccnc2c2ncccc12	100.1*	/
Cc1ccccc1-n1nc2c(c1NC(=O)c1ccccc1C(F)(F)F)CSC2	31.0	-10.6
O=C(O)CSc1nnc2n1-c1ccc(Cl)cc1NN2	/	75.8*
Cc1ccc(OCC(=O)N2CCCCC2c2nncn2CC2CC2)cc1 (centres undefined)	-2.0	-4.7
CCN1Cc2nnn(Cc3ccccc3)c2-c2cc(F)ccc2S1(=O)=O	94.4*	-3.1
Cc1ccc(C2C3CCCC=C3C(C#N)=C(N)C2(C#N)C#N)cc1 (centres undefined)	20.0	0.1
COc1ccc(NC(=O)NC(c2ccccc2)c2ccccc2)cc1N1CCCC1=O	55.3*	3.0
CCN(CC)S(=O)(=O)c1ccc2[nH]cc(C(=O)NCc3ccc(F)cc3)c(=O)c2c1	4.0	-7.1
Clc1ccccc1C1Cn2cnc(-c3nc(-c4ccccn4)no3)c2CO1 (centres undefined)	100.2*	-0.2
SMILES	mHTT CaM bind	Pf apPOL inh
O=C(NC1CCCC1)C1CCN(c2cnc(N3CCCCC3)nc2)CC1	-7.9	-1.2
COc1ccc2c(c1)C(C)(C)C1(C=Cc3cc([N+](=O)[O-])ccc3O1)N2C (centres undefined)	70.0*	-2.1
CCc1ccc(S(=O)(=O)Nc2ccc(Cl)cn2)cc1	-1.0	10.1
O=C(Nc1ccc2c(c1)OCCO2)C1CCN(c2cc(N3CCSCC3)ncn2)CC1	64.5*	-8.9
COc1cccc(C2C=C(c3ccc(F)cc3)Nc3ncnn32)c1OC (centres undefined)	56.0*	-5.1
O=S(=O)(c1ccccc1)c1nc(Cc2ccccc2)oc1N1CCCCCC1	23.0	68.0*
C=CCN1C(=O)C(O)(CC(=O)c2ccc(C)cc2C)c2ccccc21 (centres undefined)	60.0*	-1.8
CC(=O)N1CCc2cc(-c3ccc(C(=O)NCc4c(C)nn(C)c4C)cc3)ccc21	-3.4	0.7
CCOc1cc(/C=C2\SC(=N)NC2=O)ccc1OCc1ccccc1	20.0	-5.1
N#Cc1c(-c2ccccc2)cc(-c2ccc(F)cc2)nc1F	-0.3	/
O=C1CSC(c2cn(-c3ccccc3)nc2-c2cccnc2)N1Cc1ccccc1 (centres undefined)	28.0	-36.4
O=c1cc(CO)oc(C(Nc2ccccn2)c2ccc(F)cc2)c1O (centres undefined)	33.0	-1.8
Cc1cccc(-c2nnc(C)c(N3CCC(C)CC3)n2)c1	42.1	-0.7
CCOc1ccc2c(c1)-c1c(sn(-c3ccc(OC)cc3)c1=S)C(C)(C)N2	94.2*	/
COCC(=O)Nc1cc(OC)c(NC(=O)c2ccccc2)cc1OC	6.3	-0.7
O=C(Nc1ccc(F)cc1)N1CCc2nc(-c3ccccc3)ncc2C1	-5.2	-1.7
CN1CCc2cc(C(CNC(=O)Cc3cccc4ccccc34)N3CCOCC3)ccc21 (centres undefined)	60.9*	-37.9
C[C@@]12CCC=C[C@H]1[C@H](c1cccc(Br)c1)N(Cc1ccccc1)C2=O	21.3	0.4
CN(C)c1ccc(/C=C2/SC(=Nc3ccccc3Cl)NC2=O)cc1	54.0*	-69.1
Cn1c(C2CCN(S(=O)(=O)c3ccc(Cl)c(Cl)c3)CC2)cc(=O)n2nccc12	39.7	-2.9
CN1CCN(C(CNC(=O)COc2ccccc2F)c2cccn2C)CC1 (centres undefined)	-2.7	-10.8
COc1ccc(C(O)(C#Cc2ccccc2)c2ccccc2)cc1 (centres undefined)	59.9*	-1.7
O=C(NCc1cccnc1)c1cccc(CN2C(=O)C3CCCN3C(=O)c3ccccc32)c1 (centres undefined)	-5.6	-4.6
COc1ccc(O)c(C2=NC3(CCN(C(C)C)CC3)NC(c3ccccc3O)C2)c1 (centres undefined)	29.2	-2.1
Cc1cc2c(cc1C)N[C@]1(C[C@H]3CCCC(=O)N4CC[C@@H](C1)[C@@H]34)C(=NC(C)(C)CC(C)(C)C)N2	99.6*	-4.3
SMILES	mHTT CaM bind	Pf apPOL inh
O=C(O)c1cc(-c2ccc(-c3c(-c4ccco4)noc3-c3ccccc3)cc2)nc2ccccc12	68.7*	74.4*
COc1ccc(C(NC(=O)Cc2ccccc2)c2ccc3cccnc3c2O)cc1OC (centres undefined)	100.0*	87.0*!
Brc1ccc(-c2nn3c(-c4ccccn4)nnc3s2)o1	84.7*	/
O=C(Nc1cccc(F)c1)N1CCN(C(C(=O)N2CCCCC2)C2CCCC2)CC1 (centres undefined)	13.7	-1.7
O=C1c2cccc(N3CCCC3)c2C(=O)c2cccc(Cl)c21	65.0*	4.2
COc1ccc(C2CCCN2C(=O)c2c(Br)cnn2C)cc1 (centres undefined)	-2.8	-1.2
Cc1ccc(C2=NC3(CCNCC3)NC(c3cc(Cl)ccc3O)C2)cc1C (centres undefined)	9.6	-0.3
CSc1cccc2sc(N(CCN(C)C)C(=O)c3ccc(N(C)C)cc3)nc12	41.6	-2.6
Cc1ccc(NS(=O)(=O)c2ccc3c4c(cccc24)C(=O)N3)c(C)c1	-27.1	-0.9
CCC1CCCCN1C(=O)c1nn(-c2ccccc2OC)c(=O)c2ccccc12 (centres undefined)	10.0	-4.0
COc1ccc(-c2cn3c(CCC(=O)N4CCN(c5ncccn5)CC4)csc3n2)cc1	-0.3	-5.2
CC(CCC(=O)NN=Cc1c[nH]c2ccccc12)C1CCC2C3C(O)CC4CC(O)CCC4(C)C3CCC12C (centres undefined)	100.1*	-3.1
CSc1ccc(C2SCC(=O)N2c2ccccc2)cc1 (centres undefined)	0.0	-4.4
COc1ccc(C2=N/C(=C\c3ccccc3[N+](=O)[O-])C(=O)O2)c(Cl)c1	1.0	77.1*
CC(=O)N(C)CC(=O)N1N=C(c2ccc(C)c(C)c2)CC1c1ccc(C)cc1 (centres undefined)	58.4*	-2.0
